Inconclusive results are not listed. Entries that show only a call come without a potency. Active and inactive are the calls of the source. The call rests on the fitted dose curve; in most records, active means well fitted activation curve with a large enough effect; inconclusive means small, poorly fitted or top-dose-only effect; inactive means no such curve, though single readings can be large or run the other way.
Assay: qHTS assay for re-activators of p53 using a Luc reporter: Hit Validation with no p53 Expressed
Conditions: p53-null cells, luciferase reporter counter-screen; series mostly up to 46.1 µM
Outline: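 Counter-screen of primary hits in a cell line not transfected with p53, in Opti-MEM with 10% FBS; compounds at several concentrations (10 mM stock, 1:5; top 46.1 µM in well), 24 h at 37 deg C, 5% CO2. Luminescence read after 10 min with Amplite reagent.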

SMILES | Potency
CCCS(=O)(=O)N1CCC(C(=O)NCCN(CC)c2ccccc2)CC1 | inactive
Cn1cc(Cl)c(C(=O)Nc2nc3ccccc3s2)n1 | inactive
O=C(COc1ccc(Cl)cc1Cl)Nc1ccc(Cl)cn1 | inactive
NNC(=O)c1cccc(COc2ccc(Br)cc2)c1 | inactive
Nc1ccc(-c2cnc(-c3ccc(N)cc3)nc2)cc1 | inactive
N#C/C(=C\c1ccc(OCc2ccc(Br)cc2)cc1)C(=O)Nc1cccc(C(=O)O)c1 | inactive
CCOC(=O)c1c(C)[nH]c(C(=O)CSc2ccccc2)c1C | inactive
COc1ccc(C2/C(=C(/O)c3ccc(C)cc3)C(=O)C(=O)N2CCCN2CCOCC2)cc1 (stereo not given) | inactive
C/C(=N\NC(=O)c1ccccc1)c1ccc(NC(=O)c2cccs2)cc1 | inactive
O=C(NCCCNC1CCCCC1)c1ccc(/C=N/O)nc1 | inactive
O=c1oc2ccccc2nc1/C=C(O)/C=C/c1ccc(F)cc1 | inactive
CC(C)(C)c1nnc(N/N=C/c2cc(Br)ccc2O)n(N)c1=O | inactive
COC(=O)CSc1nc2cc3c(cc2cc1C#N)OCO3 | inactive
C1=C(CCNc2ncnc3nc[nH]c23)CCCC1 | inactive
Fc1cc(NCc2ccccc2)nc(NCc2ccccc2)n1 | inactive
Nc1nc2ccc(N3CCOCC3)cc2s1 | inactive
O=c1oc(CCO)cc2ccc(C#Cc3ccsc3)cc12 | inactive
COCCn1c(SCC(=O)Nc2ccc(N3CCOCC3)cc2)nc2ccccc21 | inactive
COc1ccc2c(c1OC)C(=O)OC2Nc1nc(-c2cc3ccccc3oc2=O)cs1 (stereo not given) | inactive
O=c1oc(-c2ccc(O)c(O)c2)cc2cc(O)cc(O)c12 | inactive
